# Source: PubChem BioAssay (NCI)
# About 83,000 compounds went through this panel and 20% of them were active in at least one assay; those are over-represented in the sample as a whole.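 For each line, cells grew in 96-well plates with the test compound present at a single concentration for 48 hours.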 Unmarked numbers belong to inactive results. Active and inactive are the calls of the source. Rule for the calls: active = growth percent below 10; inactive = the rest.
# System: NCI-H460 lung
# Experiment: NCI-60 one-dose screen, 48 h (100 = growth as untreated, 0 = no growth, -100 = all killed)
# Conditions: 10 µM unless noted
row,SMILES,growth
1,COC(=O)Nc1nc2ccc(S(=O)c3ccccc3)cc2[nH]1 (stereo not drawn),60.3%
2,O=C(c1nn(-c2ccccc2)c2c1CC(NCc1ccc(F)cc1)CC2)N1CCCCC1 (stereo not drawn),117%
3,CC(C)c1ccc(C(=O)Nc2nc3ccc(O)c(CN(C)C)c3s2)cc1,59.5%
4,CCCNC(=O)Nc1ccc2cc3ccc(NC(=O)NCCC)cc3nc2c1,104%
5,N=C(N)c1ccc(-c2ccc(-c3ccc(Cl)c(Cl)c3)s2)nc1,-61.6% (active)
6,CNc1nnc2n(-c3ccccc3)c(=O)c3cnn(-c4ccccc4)c3n12,106%
7,COc1cc(OC)c(/C=C/C(=O)c2c(OC)cccc2OC)c(OC)c1,9.67% (active)
8,Cn1c(I)c(C#CCO[Si](C)(C)C(C)(C)C)c(=O)[nH]c1=O,106%
9,CC1CCN(CCOc2ccc(CNc3ccc4nc(CCC5CCCCC5)[nH]c4c3)cc2)CC1,27.1%
10,Cc1cn(-c2cc(NC(=O)c3cccc(C#Cc4cccc5[nH]nc(N)c45)c3)cc(C(F)(F)F)c2)cn1,30.5%
11,CC1CN(S(=O)(=O)c2oc(-c3ccc(Cl)cc3)nc2C#N)CC(C)O1 (stereo not drawn),103%
12,N=C(N)c1ccc(-c2ccc(-c3ccccc3)o2)cc1,-73.1% (active)
13,CCCCCCC12CCC(=O)N1CCc1cncn12 (stereo not drawn),105%
14,CCCCCCCCCCCCCCCCCCOc1ccccc1CC(=O)OCC[N+](C)(C)C,13.5%
15,O=C(CN1CCOCC1)Nc1nc(-c2cc3ccccc3oc2=O)cs1,103%
16,O=c1[nH]c(-c2ccccc2)nc2sc3cc(O)ccc3c12,84.1%
17,Cc1cc(C(=O)O)c(C)n1-c1cccc(C(=O)O)c1,35.1%
18,COc1ccc(C/C(C)=C(/c2ccc(OCCN(C)C)cc2)c2ccc(OC(=O)NCc3ccccc3)cc2)cc1,22.9%
19,O=S(=O)(Nc1ccc(F)cc1F)c1ccc(-c2cnc(C3CC3)o2)cc1,16.3%
20,Cc1ccc(NC(=O)Cn2cc(CN3CCN(c4ccnc5cc(Cl)ccc45)CC3)nn2)cc1,92.2%

row,SMILES,growth
1,Cc1cc(=O)oc2cc(OCc3nn4c(Nc5nc6ccccc6s5)c(-c5ccccc5)nc4s3)ccc12,83.8%
2,OB1OCc2cc(/C=C/c3cccc(C(F)(F)F)c3)ccc21,-10.1% (active)
3,CC1(C)CC(=O)C2=C(C1)N(c1ccc(OC(F)(F)F)cc1)C(N)=C(C#N)C2c1ccc(Br)cc1F (stereo not drawn),25.3%
4,C=C1CC[C@@H]2[C@](C)(COC(C)=O)[C@H](OC(C)=O)CC[C@@]2(C)[C@@H]1CC(Nc1ccc(S(=O)(=O)Nc2ncccn2)cc1)C1=CCOC1=O (stereo partly drawn),18.1%
5,COCCOc1cc2ncnc(N3CCN(c4ncc(S(=O)(=O)N5CCCCC5)cn4)CC3)c2cc1OCCOC,103%
6,COC(=O)[C@]1(C)CCC[C@]2(C)[C@H]3C[C@H]4C(C(C)C)=C[C@]3(CC[C@H]21)[C@@H]1C(=O)CC[C@H](OCCC#N)[C@@H]14,94.7%
7,O=C1c2c(c3c4ccccc4[nH]c3c3ccc4ccccc4c23)C(=O)N1CCN1CCNCC1,-69.2% (active)
8,COC(=O)c1nc(-c2ccc(C)cc2)oc1S(=O)(=O)c1cccc(OC)c1,104%
9,COc1ccc2c(c1)CC[C@H](O)/C2=C/c1cc(OC)c(OC)c(OC)c1,4.68% (active)
10,C=CC[Se]C(=O)Cc1c(C)n(C(=O)c2ccc(Cl)cc2)c2ccc(OC)cc12,-6.72% (active)
11,Cc1ccc(C)n1-c1ccccc1-n1c(C)ccc1C,105%
12,O=C(NNC(=O)c1ccc(NC(=O)c2ccccn2)cc1)Nc1ccc([N+](=O)[O-])cc1,107%
13,CCCCCCCCCCCCCCCCOCCCOP(=O)(O)C1CCCN(O)C1=O (stereo not drawn),-9.19% (active)
14,Cc1[nH]c(C(=O)Nc2ccccc2OC2CCNCC2)c(Cl)c1Cl,5.07% (active)
15,c1csc(-c2ccc(CNc3c4ccccc4nc4ccccc34)cc2)c1,12.9%
16,O=C1/C(=C/c2ccccc2O)CC/C1=C\c1ccccc1O,68.9%
17,CN(C)S(=O)(=O)c1cccc(C(=O)Nc2nc(-c3ccc(F)c(F)c3)cs2)c1,49.4%
18,COc1ccc(C/C(C)=C(\c2ccc(Cl)cc2)c2ccc(OCCN3CCCCC3)cc2)cc1,101%
19,N#Cc1c(-c2ccc(Cl)cc2)nc(NN2C(=O)c3ccccc3C2=O)nc1N1CCOCC1,106%

# System: HOP-92 NSCLC
# Experiment: as above
# Conditions: 10 µM unless noted
row,SMILES,growth
1,COC(=O)Nc1nc2ccc(S(=O)c3ccccc3)cc2[nH]1 (stereo not drawn),75.5%
2,O=C(c1nn(-c2ccccc2)c2c1CC(NCc1ccc(F)cc1)CC2)N1CCCCC1 (stereo not drawn),92.5%
3,CC(C)c1ccc(C(=O)Nc2nc3ccc(O)c(CN(C)C)c3s2)cc1,81.7%
4,CCCNC(=O)Nc1ccc2cc3ccc(NC(=O)NCCC)cc3nc2c1,79.2%
5,N=C(N)c1ccc(-c2ccc(-c3ccc(Cl)c(Cl)c3)s2)nc1,77.3%
6,CNc1nnc2n(-c3ccccc3)c(=O)c3cnn(-c4ccccc4)c3n12,78.3%
7,COc1cc(OC)c(/C=C/C(=O)c2c(OC)cccc2OC)c(OC)c1,-1.46% (active)
8,Cn1c(I)c(C#CCO[Si](C)(C)C(C)(C)C)c(=O)[nH]c1=O,59.4%
9,CC1CCN(CCOc2ccc(CNc3ccc4nc(CCC5CCCCC5)[nH]c4c3)cc2)CC1,16%
10,Cc1cn(-c2cc(NC(=O)c3cccc(C#Cc4cccc5[nH]nc(N)c45)c3)cc(C(F)(F)F)c2)cn1,-16.6% (active)
11,CC1CN(S(=O)(=O)c2oc(-c3ccc(Cl)cc3)nc2C#N)CC(C)O1 (stereo not drawn),76.3%
12,N=C(N)c1ccc(-c2ccc(-c3ccccc3)o2)cc1,-59.5% (active)
13,CCCCCCC12CCC(=O)N1CCc1cncn12 (stereo not drawn),113%
14,CCCCCCCCCCCCCCCCCCOc1ccccc1CC(=O)OCC[N+](C)(C)C,-14% (active)
15,O=C(CN1CCOCC1)Nc1nc(-c2cc3ccccc3oc2=O)cs1,90.7%
16,O=c1[nH]c(-c2ccccc2)nc2sc3cc(O)ccc3c12,94.8%
17,Cc1cc(C(=O)O)c(C)n1-c1cccc(C(=O)O)c1,90.5%
18,COc1ccc(C/C(C)=C(/c2ccc(OCCN(C)C)cc2)c2ccc(OC(=O)NCc3ccccc3)cc2)cc1,38.2%
19,O=S(=O)(Nc1ccc(F)cc1F)c1ccc(-c2cnc(C3CC3)o2)cc1,44.4%
20,Cc1ccc(NC(=O)Cn2cc(CN3CCN(c4ccnc5cc(Cl)ccc45)CC3)nn2)cc1,52.6%

row,SMILES,growth
1,Cc1cc(=O)oc2cc(OCc3nn4c(Nc5nc6ccccc6s5)c(-c5ccccc5)nc4s3)ccc12,77.1%
2,OB1OCc2cc(/C=C/c3cccc(C(F)(F)F)c3)ccc21,-27.9% (active)
3,CC1(C)CC(=O)C2=C(C1)N(c1ccc(OC(F)(F)F)cc1)C(N)=C(C#N)C2c1ccc(Br)cc1F (stereo not drawn),39.8%
4,C=C1CC[C@@H]2[C@](C)(COC(C)=O)[C@H](OC(C)=O)CC[C@@]2(C)[C@@H]1CC(Nc1ccc(S(=O)(=O)Nc2ncccn2)cc1)C1=CCOC1=O (stereo partly drawn),56.3%
5,COCCOc1cc2ncnc(N3CCN(c4ncc(S(=O)(=O)N5CCCCC5)cn4)CC3)c2cc1OCCOC,89.5%
6,COC(=O)[C@]1(C)CCC[C@]2(C)[C@H]3C[C@H]4C(C(C)C)=C[C@]3(CC[C@H]21)[C@@H]1C(=O)CC[C@H](OCCC#N)[C@@H]14,76.6%
7,O=C1c2c(c3c4ccccc4[nH]c3c3ccc4ccccc4c23)C(=O)N1CCN1CCNCC1,78.3%
8,COC(=O)c1nc(-c2ccc(C)cc2)oc1S(=O)(=O)c1cccc(OC)c1,79.6%
9,COc1ccc2c(c1)CC[C@H](O)/C2=C/c1cc(OC)c(OC)c(OC)c1,5.25% (active)
10,C=CC[Se]C(=O)Cc1c(C)n(C(=O)c2ccc(Cl)cc2)c2ccc(OC)cc12,-21.6% (active)
11,Cc1ccc(C)n1-c1ccccc1-n1c(C)ccc1C,92.4%
12,O=C(NNC(=O)c1ccc(NC(=O)c2ccccn2)cc1)Nc1ccc([N+](=O)[O-])cc1,96.7%
13,CCCCCCCCCCCCCCCCOCCCOP(=O)(O)C1CCCN(O)C1=O (stereo not drawn),39.3%
14,Cc1[nH]c(C(=O)Nc2ccccc2OC2CCNCC2)c(Cl)c1Cl,-2.05% (active)
15,c1csc(-c2ccc(CNc3c4ccccc4nc4ccccc34)cc2)c1,-2.1% (active)
16,O=C1/C(=C/c2ccccc2O)CC/C1=C\c1ccccc1O,20%
17,CN(C)S(=O)(=O)c1cccc(C(=O)Nc2nc(-c3ccc(F)c(F)c3)cs2)c1,67.1%
18,COc1ccc(C/C(C)=C(\c2ccc(Cl)cc2)c2ccc(OCCN3CCCCC3)cc2)cc1,87.9%
19,N#Cc1c(-c2ccc(Cl)cc2)nc(NN2C(=O)c3ccccc3C2=O)nc1N1CCOCC1,99.8%
